Results published in PubChem BioAssay AID912 (National Center for Advancing Translational Sciences (NCATS), 2007).
Where “and” joins values, the source holds several entries; their conditions need not be identical. Identical values can stand only once. Among all 70,000 compounds or so, about 470 (0.67%) were called active. A call without a number means that no potency is given here. Roughly 18% stayed inconclusive and do not appear here. This is one part of a sample in which actives are shown more often than they occur. The call rests on the fitted dose curve.

assay: qHTS Assay for Anthrax Lethal Toxin Internalization; settings: Cells, FRET ratio (460/530); series mostly up to 40 µM; further: nearly all actives have a fitted effect of over 50% in size
Potency means the concentration at half of the fitted maximal effect.

Row | SMILES | activity change, negative = inhibition | Potency
1 | CCCCC(CC)CN (configuration not stated) | inactive | 
2 | COC(=O)[C@@]1(Cc2ccc(F)cc2)[C@H]2c3cc(C(=O)N4CCCC4)n(C[C@H](O)CO)c3C[C@H]2CN1C(=O)c1ccccc1 | inactive | 
3 | CC(Cc1ccccc1)C(=O)N(C)Cc1ccccc1 (configuration not stated) | inactive | 
4 | CN(C)CCSS(=O)(=O)O | -2.2% [at 8 µM] (inactive) | 
5 | COC(=O)C(C(=O)OC)[C@@H]1CCCC(=O)C1 | 8.84% [at 8 µM] (inactive) | 
6 | CN1CCc2nc(-c3ccccc3)c(-c3ccccc3)cc2C1 | -6.08% [at 8 µM] (inactive) | 
7 | CSc1nc2ccc(S(=O)(=O)N3CCc4ccccc43)cc2s1 | inactive | 
8 | CCCCCCN(C(=O)CCCCCN1C(=O)NC(c2ccc(C(F)(F)F)cc2)C(C(=O)OCc2ccccc2)=C1C)C(C(=O)NCCCC)c1ccc(OCC(=O)OC)c(C(=O)OC)c1 (configuration not stated) | inactive | 
9 | Cc1cc(C)cc(C#CC2C=CC(Oc3ccc(C4CCCC4)cc3)C(CO)O2)c1 (configuration not stated) | -16.6% [at 8 µM] (inactive) | 
10 | COC(=O)[C@H]1C[C@@H]1[C@H](NC(=O)Oc1ccc(F)cc1)c1ccccc1 | inactive | 
11 | Cc1cc(N2CCCCC2)nc2ccc(Cc3ccc4nc(N5CCCCC5)cc(C)c4c3)cc12 | 3.79% [at 8 µM] (inactive) | 
12 | CCC[C@@H]1C[C@@]1(CCC)C(NS(=O)(=O)c1cccc2cccnc12)c1ccc(Cl)cc1 (some centres not stated) | inactive | 
13 | CCCn1c(C)nc2c(NCCCCN(CC)CC)nc(C)nc21 | inactive | 
14 | CO[C@H]1COC(=O)[C@@H](OCc2ccccc2)/C=C\[C@H](C)[C@@H](OC)COC(=O)[C@H](OCc2ccccc2)/C=C\[C@@H]1C | -4.42% [at 8 µM] (inactive) | 
15 | COc1cc([C@H]2c3cc4c(cc3[C@@H](O[C@@H]3O[C@H]5CO[C@@H](C)O[C@]5(O)C[C@H]3O)[C@@H]3COC(=O)[C@H]23)OCO4)cc(OC)c1O | inactive | 
16 | CS(=O)(=O)N1CCC2(CC1)CN(c1ccncc1)C2 | inactive | 
17 | CC(C)C[C@@H](CC(=O)N[C@@H](CCC(=O)O)CC(=O)O)NC(=O)[C@@H]1CCCC[C@H]1NC(=O)C[C@@H](NC(=O)C[C@H](CO)NC(=O)[C@@H]1CCCC[C@H]1N)C(C)C | inactive | 
18 | COC(=O)[C@@]1(Cc2ccc(F)cc2)[C@@H]2[C@@H](CC(=O)[C@H]2CC(=O)C(=O)N2CCCC2)CN1C(=O)c1ccccc1 | inactive | 
19 | Cc1ccc(S(=O)(=O)NC(=O)NN2C[C@H]3CCC[C@@H]3C2)cc1 | -1.11% [at 3.58 µM] (inactive) | 
20 | Cn1c2c(c(=O)n(C)c1=O)C1c3ccccc3OCC1C(C)(C)O2 (configuration not stated) | inactive | 
21 | CCS(=O)(=O)N(C)[C@@H]1c2cc(C#N)ccc2OC(C)(C)[C@H]1O | inactive | 
22 | C/C=C/C=C/C(=O)O | inactive | 
23 | COc1ncc2nc(-c3ccc(Cl)cc3)c(=O)n(C)c2n1 | inactive | 
24 | COc1ccc(C(=O)N2CCC3(CCCN(C(c4ccccc4)c4ccccc4)C3)CC2)cc1 | inactive | 
25 | OCCCNCc1ccccn1 | 9.72% [at 8 µM] (inactive) | 
26 | Cc1cc(C)c2nc3c(c([C@H](O)[C@@H]4CCCCN4)c2c1)CC/C3=C/c1ccc(Cl)cc1 | -12.7% [at 8 µM] (inactive) | 

Row | SMILES | activity change, negative = inhibition | Potency
27 | Cn1c(C(=O)N2CCC(C(N)=O)CC2)cc2c(=O)n(C)c3ccccc3c21 | inactive | 
28 | CCCCCCCCCCCC(=O)O | inactive | 
29 | COc1ccc(-c2oc3cc(OC)ccc3c2C(=O)c2ccc(C#N)cc2)cc1 | inactive | 
30 | N#CCCn1c(=O)c(-c2cc(F)cc(F)c2)nc2cnc(Oc3ccccc3)nc21 | inactive | 
31 | CC(=O)N1CCC2(CCCN(Cc3ccccc3)C2)CC1 | inactive | 
32 | COc1ccc(Br)c2c1C[C@H](C(=O)O)CC2 | -10.3% [at 8 µM] (inactive) | 
33 | CC(=O)OCC1OC(C#Cc2ccccc2Cl)C=CC1OC(C)=O (configuration not stated) | -7.54% [at 8 µM] (inactive) | 
34 | CS(=O)(=O)N1CCC2(CC1)CN(Cc1ccccc1)C2 | inactive | 
35 | CO[C@H]1COC(=O)[C@@H](C)NC(=O)C/C=C\[C@@H](C)[C@H](OC)COC(=O)C/C=C\[C@@H]1C | 5.17% [at 8 µM] (inactive) | 
36 | CCOC(=O)C1Cn2c(nc3c(c2=O)C(C)(CC)Cc2ccccc2-3)S1 (configuration not stated) |  | 6.31 µM (active)
37 | Brc1cc(Br)c(Oc2cc(Br)c(Br)cc2Br)cc1Br |  | 1 µM (active)
38 | COc1ccc(NC(=O)C2CCCN(S(=O)(=O)c3cccc4cccnc34)C2)cc1 (configuration not stated) |  | 3.16 µM (active)
39 | COC(=O)[C@@]1(Cc2ccccc2)[C@H]2c3cc(C(=O)N(C)C)n(CCSCCO)c3C[C@H]2CN1C(=O)c1ccccc1 | inactive | 
40 | CO/N=C\[C@@H](C)[C@H](OCc1ccccc1)C(C)C | 1.89% [at 1.6 µM] (inactive) | 
41 | O=Cc1c(Cl)cccc1Cl | inactive | 
42 | NCCCNCCCCN(CCCN)/[N+]([O-])=N/O | inactive | 
43 | Cn1c(C(=O)NCCN2CCc3ccccc3C2)cc2c(=O)[nH]c3ccccc3c21 | inactive | 
44 | CCCN(C/C=C\I)[C@@H]1CCc2cccc(O)c2C1 | inactive | 
45 | N#Cc1nc(COc2ccc(-c3ccccc3)cc2)oc1NCc1cccnc1 | inactive | 
46 | CC(C)[C@@H](CC(=O)N[C@@H]1CCNC[C@H]1C(=O)N[C@H](CC(=O)N[C@@H](CCC(=O)O)CC(=O)O)Cc1ccccc1)NC(=O)C[C@H](CO)NC(=O)[C@@H]1CNCC[C@H]1N | inactive | 
47 | CC(C)CC1(C(=O)NCc2ccccn2)C=CCN1C(=O)c1ccccc1 (configuration not stated) | inactive | 
48 | C[N+](C)(C)CCCCCNCC12CC3CC(CC(C3)C1)C2 | inactive | 
49 | CC(C)CO | inactive | 
50 | C=CCOC(=O)c1ccccc1C(=O)OCC=C | inactive | 
51 | C=CCOC(=O)COCCC(C)C | inactive | 
52 | Cc1nc2ccccc2c2oc(C(=O)NCCCN3CCC(C)CC3)cc12 |  | 5.01 µM (active)

Row | SMILES | activity change, negative = inhibition | Potency
53 | CO[C@@H]1COC(=O)C/C=C\[C@H](C)[C@@H](NS(=O)(=O)c2ccc(C)cc2)COC(=O)C/C=C\[C@@H]1C | -10% [at 8 µM] (inactive) and -6.83% [at 8 µM] (inactive) | 
54 | C[C@H]1CC[C@H](C(=O)O)N[C@@H]1c1ccc(C#Cc2ccccc2)cc1 | 0.0911% [at 1.6 µM] (inactive) | 
55 | N#Cc1nc(Cc2ccccc2)oc1NCCc1ccccc1 | inactive | 
56 | CC(C)(C)NCC[C@@H](O)c1cc(C(F)(F)F)nc2c(C(F)(F)F)cccc12 | -2.37% [at 8 µM] (inactive) | 
57 | Cc1nc2ccccc2c(=O)n1CCCn1ccnc1 | inactive | 
58 | c1ccc(CN2CC[C@@]3(CCCNC3)C2)cc1 |  | 10 µM (active)
59 | c1ccc2c(c1)[I+]c1ccccc1-2 |  | 15.8 µM (active)
60 | O=C(O)c1nccnc1C(=O)Nc1ccc(Br)cn1 | inactive | 
61 | O=C1[C@H]2[C@H]3[C@H](O)[C@H](O)C/C(=N/OCc4ccccc4)[C@H]3CC[C@@H]2C(=O)N1Cc1ccccc1 | 0.866% [at 1.6 µM] (inactive) | 
62 | CCOC(=O)N1CCC(NC(=O)COc2cc(=O)n(C)c3ccccc23)CC1 | inactive | 
63 | COc1cccc([C@H]2Oc3ccc(OC)cc3/C(=N\OCC[C@@H]3C=C[C@H](OC(C)=O)[C@H](COC(C)=O)O3)[C@@H]2O)c1 | -2.18% [at 8 µM] (inactive) | 
64 | O=C(Nc1ccccc1-c1nnn(CC(=O)N2CCN(c3ccccc3)CC2)n1)c1cccs1 | inactive | 
65 | O=C1OCCC=C1[C@@H](O)CCc1ccccc1 | -3.54% [at 1.6 µM] (inactive) | 
66 | CO[C@H]1COC(=O)[C@H](Cc2ccccc2)NC(=O)C/C=C\[C@@H](C)[C@H](OC)COC(=O)C/C=C\[C@@H]1C | 30% [at 8 µM] (inactive) | 
67 | Cn1c(=O)c(C(=O)Nc2ncccn2)c(O)c2ccccc21 | inactive | 
68 | COC(=O)C1=C(C)N(Cc2ccccc2)C2=C3C(=O)N(c4ccccc4)C(=O)C3[C@@](O)(C(=O)OC)C(=O)N2C1c1ccccc1 (some centres not stated) | -8.4% [at 8 µM] (inactive) and -8.22% [at 8 µM] (inactive) | 
69 | COC(=O)[C@@]1(C)C=C[C@@H](Cc2ccccc2)N1C(C)=O | inactive | 
70 | C=CCOC(=O)C(C(C)=O)C(NC(=O)OC)c1ccccc1 (configuration not stated) | -6.02% [at 8 µM] (inactive) | 
71 | C=C1c2cc(CC)ccc2NC(=O)N1c1ccc(C)cc1 |  | 10 µM (active)
72 | CC(C)CSC[C@@H]1O[C@H](n2cnc3c(N)nccc32)[C@H](O)[C@@H]1O | -14.1% [at 8 µM] (inactive) | 
73 | CCCC[C@H]1C(=O)N(c2ccccc2)N(c2ccc(O)cc2)C1=O | -4.13% [at 3.58 µM] (inactive) | 
74 | CCCCCCOC(=O)NCC(O)c1ccccc1 (configuration not stated) | inactive | 
75 | COc1ccccc1N1CCN(C[C@@H]2CN3C(=O)N(C)c4ccccc4C3=N2)CC1 | inactive | 
76 | Cc1nc2cnc(N3CCNCC3)nc2n(CCc2ccccc2)c1=O | inactive | 
77 | COc1ccccc1C(=O)C(O)c1ccccc1OC (configuration not stated) | inactive | 
78 | C[C@]1(C(=O)NCCc2c[nH]c3ccccc23)C=C[C@@H](Cc2ccccc2)N1C(=O)c1ccccc1 | inactive | 

Row | SMILES | activity change, negative = inhibition | Potency
79 | c1ccc2nc(C3=NCCN3)cnc2c1 | inactive | 
80 | CC(C)(C)[Si](OCC[C@@H]1C[C@@]1(C)[C@@H](NP(=O)(c1ccccc1)c1ccccc1)c1ccccc1)(c1ccccc1)c1ccccc1 | inactive | 
81 | CSc1nnc2c(n1)OC(c1cn(C)c3ccccc13)N(C(C)=O)c1ccccc1-2 (configuration not stated) | inactive | 
82 | CCOC(=O)c1sc(NC(=O)C(CC)Sc2nccn2C)nc1C (configuration not stated) | inactive | 
83 | COc1ccc(/C=C/NC(=O)Cc2ccc(OC)c(OC)c2)cc1 | -11.3% [at 8 µM] (inactive) | 
84 | COC(=O)[C@@H]1CC[C@H](C)[C@@H](c2ccc(C)cc2)N1C(=O)c1ccc(/C=N\O[C@@H](C)c2cn([C@H](CO)Cc3ccccc3)nn2)cc1 | 5.23% [at 8 µM] (inactive) | 
85 | CC(=O)N1[C@H](C)C=C[C@]1(Cc1ccccc1)C(=O)NCc1ccccn1 | inactive | 
86 | CC1CN(Cc2nc3c(c(=O)n(C)c(=O)n3C)n2Cc2cccc(Cl)c2)CC(C)O1 (configuration not stated) | inactive | 
87 | COc1ccc2[nH]cc(CCNc3ncnc4ccc(-c5ccccc5CN(C)C)cc34)c2c1 | inactive | 
88 | COc1ccc(N2C(=O)c3cccc4cccc(c34)C2=O)nn1 |  | 7.94 µM (active)
89 | CN(Cc1ccco1)c1ncncc1-c1ccoc1 | inactive | 
90 | Oc1cc2c(cc1O)CN(C(=S)NCCc1ccc(Cl)cc1)CCC2 |  | 15.8 µM (active)
91 | COc1ccc(N)c(OC)c1 | inactive | 
92 | Cc1ccccc1N1CCN(S(=O)(=O)C[C@@]23CC[C@H](C[C@H]2NC(=O)[C@@H](N)CCS(C)(=O)=O)C3(C)C)CC1 | inactive | 
93 | O=C(COc1ccccc1Cl)Nn1cnnc1 | inactive | 
94 | COCCn1c(=O)c(-c2cccs2)nc2cncnc21 | inactive | 
95 | Cc1ncc(CC(=O)n2cc(C(=O)c3cc(Cl)ccc3O)cn2)s1 | inactive | 
96 | CCC(Sc1nncn1C)C(=O)Nc1nnc(-c2ccc(Cl)cc2)s1 (configuration not stated) | inactive | 
97 | N[C@@H](C(=O)O)c1ccc(P(=O)(O)O)cc1 | inactive | 
98 | O=NO | inactive | 
99 | O=P(c1cccs1)(c1cccs1)c1cccs1 | inactive | 
100 | CC[C@]1(C)CC(=O)NC1=O | inactive | 
101 | O=c1[nH]c(=O)n([C@H]2C[C@H](O)[C@H](CO)O2)cc1Br | inactive | 
102 | C[C@@H]1C[C@H]2[C@@H]3C[C@H](F)C4=CC(=O)C=C[C@@]4(C)[C@]3(F)[C@H](O)C[C@]2(C)[C@@]1(O)C(=O)CO | 2.5% [at 3.58 µM] (inactive) | 
